# Source: PubChem BioAssay (Tox21)
# Records with an inconclusive call do not appear. A number with no mark means an inactive call. Calls of active or inactive are those of the source. The call rests on the fitted dose curve.
# Test: p53 small molecule agonists, cell-based qHTS assay with human liver microsomes (AID 1963577);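 further: p53 response element beta-lactamase reporter cells with liver microsomes plus NADPH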
# Conditions: HCT-116 p53RE-bla with human liver microsomes, ratio, 16 h; series mostly up to 66 µM; activation: at the top concentration
# Source text: National Center for Advancing Translational Sciences [NCATS]
# Division of Preclinical Innovation [DPI]
# U.S. Environmental Protection Agency [EPA]
# National Institutes of Environmental Health Sciences [NIEHS]
# National Toxicology Program [NTP]
# U.S. Food and Drug Administration [FDA]
# p53, a tumor suppressor protein, is activated following cellular insult, including DNA damage and other cellular stresses. The activation of p53 regulates cell fate by inducing DNA repair, cell cycle arrest, apoptosis, or cellular senescence. The activation of p53, therefore, is a good indicator of DNA damage and other cellular stresses. […] The activation of the reporter gene under culture conditions can be detected by fluorescence intensity.
# Tox21 Assay Protocol Summary:
# The p53RE-bla cells were dispensed at 4,000cells/3ul/well in 1536-well black-clear bottom plates. After the assay plates were incubated at 37 C, 5% CO2 incubator for 5 hours, 23 nL of compounds dissolved in DMSO, positive controls or DMSO only was transferred to the assay plate. Following compound addition, 3 uL of human liver microsomes (XenoTech, Kansas City, KS) at final concentration of 0.5 mg/mL and 1uL of Beta-Nicotinamide adenine dinucleotide 2-phosphate (NADPH) at final concentration of 0.5 mg/mL were transferred to the assay plate. The plates were incubated at 37 C for 16 hours. 1 uL of LiveBLAzer detection mixture was added to each well and the plates were incubated at room temperature in the dark for 2 h.
# On the % scale 0 is the no-effect control and ±100 the full control effect.
SMILES,activation,Potency
CCN1C(=O)c2ccccc2C1Nc1ccc(OCCN2CCCCC2)cc1 (stereo not given),-1.58% [at 30.3 µM],
O=C(O)CN(CCN(CC(=O)O)CC(=O)O)CCN(CC(=O)O)CC(=O)O,-9.98% [at 13.5 µM],
CCOC(=O)CC(C(C)=O)C(C)=O,0.351%,
OCC(CO)N[C@H]1C[C@](O)(CO)[C@@H](O)[C@H](O)[C@H]1O,7.05% [at 30.3 µM],
O=C(O[C@@H]1Cc2c(O)cc(O)cc2O[C@@H]1c1cc(O)c(O)c(O)c1)c1cc(O)c(O)c(O)c1,,inactive
C[N+](C)(C)CC(O)CCl (stereo not given),3.02%,
COCCOCCOCCOCCO,-2.12%,
CC12CCC(C1)C(C)(C)C2O (stereo not given),1.61%,
COCc1ccc(COC)cc1,1.31%,
CC(C)(CCC(=O)O)C(=O)O,0.0664%,
COc1cc(C(=S)N2CCOCC2)ccc1O,-0.585% [at 30.3 µM],
O=C(O)c1cc(=O)[nH]c(=O)[nH]1,,inactive
CCOC(=O)c1c(C)n(C)c2ccc(O)cc12,-12.8% [at 30.3 µM],
Cc1ccccc1C(=O)N1CC/C(=N\OS(=O)(=O)O)c2ccc(Cl)cc21,8% [at 30.3 µM],
Nc1ccc(NCCO)c([N+](=O)[O-])c1,-4.62%,
O,,inactive
CC(C)Nc1ccccc1,-0.119%,
CC(=O)[C@H]1CC[C@H]2[C@@H]3CCC4=CC(=O)CC[C@]4(C)[C@H]3CC[C@]12C,,inactive
CCCCNc1ccccc1,1.82%,
Nc1ccc(S(=O)(=O)Nc2ccc(Cl)nn2)cc1,2.44% [at 30.3 µM],

SMILES,activation,Potency
CCO[Si](OCC)(OCC)c1ccccc1,2.08%,
CC(=O)CC(N)=O,0.811%,
CC(C)(C)c1ccc(S)cc1,0.212%,
CC(C)CCCCCCc1ccc(O)cc1,5.97%,
CC/C=C\C#N,7.46%,
N[C@H]1C(O)O[C@H](CO)[C@@H](O)[C@@H]1O (stereo not given in full),-0.48% [at 30.3 µM],
Cc1cnccn1,0.727%,
CSc1nnc(C(C)(C)C)c(=O)[nH]1,-9.39%,
CC1CCC(C(C)(C)S)C(=O)C1 (stereo not given),-2.89%,
O=C(O)c1ccc([N+](=O)[O-])cc1,,inactive
CCC(C)NC(N)=O (stereo not given),-2.57%,
CCNc1nc(N)nc(Cl)n1,-0.13%,
NCCO,,inactive
Cc1ccc(C)cc1,1.13%,
CC12CC3CC(C)(C1)CC(N)(C3)C2,-5.04% [at 30.3 µM],
CCOC(=O)OC(=O)OCC,1.03%,
CCOCOCC,-0.149%,
N#[N+]c1ccc2c(S(=O)(=O)[O-])cccc2c1O,1%,
O=[N+]([O-])c1ccc2c(c1)Cc1ccccc1-2,,inactive
O=S(=O)(O)CCCN1CCOCC1,-0.162%,
